PubChem BioAssay (Tox21)
Values joined by “and” are separate entries in the source; they are usually repeats but may differ in a detail not shown here. Equal values may be shown once. Results filed as inconclusive are left out. More than one record can exist for a structure, and the calls need not agree. Active and inactive are the calls of the source. Unless noted, the call rests on the fitted dose curve.

Experiments:
[1] = Nuclear factor erythroid 2-related factor 2/antioxidant responsive element (Nrf2/ARE) small molecule agonists: qHTS cell viability counter screen in human keratinocytes (AID 1919968; active means well fitted curve in the direction sought with a large enough effect in the repeat runs; an effect the other way counts as inactive or inconclusive; further: nearly all actives have a fitted effect of over 55% in size; further: potency means the concentration at half of the fitted maximal effect)
Method in brief: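 Fluorescence read-out from CellTiter-Fluor after 1 h at 37 C. Wells held HaCaT-derived ARE-luciferase reporter cells (1,500/well) treated 23 h with DMSO-dissolved compounds. Run in the same wells as the luciferase agonist read.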

[2] = Nuclear factor erythroid 2-related factor 2/antioxidant responsive element (Nrf2/ARE) small molecule agonists: luciferase reporter gene qHTS assay in human keratinocytes (AID 1919969); further: nearly all actives have a fitted effect of over 35% in size; further: potency means the concentration at half of the fitted maximal effect
[3] = target: KiSS-1 receptor (Homo sapiens) (UniProt Q969F8); experiment: Human kisspeptin (KISS1R) small molecule agonists, calcium flux assay in KISS1R-HEK293 cells (AID 1920064; active means well fitted curve in the direction sought with a large enough effect in the repeat runs; an effect the other way counts as inactive or inconclusive)
Method in brief: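 Calcium flux read-out: kinetic fluorescence at Ex/Em=480/540, 1 s intervals over 3 min, after pin-tool compound addition to dye-loaded KISS1R-HEK293 cells. Fifteen concentrations, triplicates.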

[4] = G protein-coupled receptor (GPCR) small molecule agonists, calcium flux assay: HEK293 wild type cell line counter screen (AID 1920065)
Method in brief: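 Agonist mode; 18 h seeding at 37 C, 1 h dye load at 37 C; compounds pinned from DMSO, ATP as positive control; kinetic fluorescence 480/540 nm, 3 min, 1 s reads; 15 concentrations, triplicate.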

[5] = p53 small molecule agonists, cell-based qHTS assay with human liver microsomes (AID 1963577);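 further: p53 response element beta-lactamase reporter cells with liver microsomes plus NADPH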
Method in brief: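 Steps: plate p53RE-bla cells, incubate 5 h at 37 C; add compound in DMSO; add microsomes (0.5 mg/mL final) and NADPH (0.5 mg/mL final); incubate 16 h at 37 C; add LiveBLAzer, 2 h RT; read fluorescence.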

[6] = p53 small molecule agonists, cell-based qHTS assay with rat liver microsomes (AID 1963578)
Method in brief: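 Metabolic activation is supplied by rat liver microsomes with NADPH (each 0.5 mg/mL final). p53RE-bla cells incubate with compound 16 h at 37 C; reporter activity is measured by LiveBLAzer fluorescence.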

[7] = p53 small molecule agonists, cell-based qHTS assay: qHTS cell viability counter screen (AID 1963581); further: nearly all actives have a fitted effect of over 45% in size
Method in brief: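 Cytotoxicity read-out: ATP-based luminescence (CellTiter-Glo, 30 min RT) measured in the same wells as the p53 reporter assay, HCT-116 p53RE-bla cells, 16 h compound exposure at 37 C.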

[8] = p53 small molecule agonists, cell-based qHTS assay (AID 1963582; active means well fitted activation curve with a large enough effect in the signal ratio in the repeat runs, not every such curve was filed as active; the % refers to the signal ratio; further: potency means the concentration at half of the fitted maximal effect)
Method in brief: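 Fluorescence intensity read-out of a beta-lactamase reporter under a p53 response element. Cells were exposed to DMSO-dissolved compounds for 16 h at 37 C, then developed with FRET substrate for 2 h at RT.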

[9] = cAMP Responsive Elements (CRE) small molecule agonists, cell-based qHTS assay (AID 1963590)
Method in brief: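 Beta-lactamase reporter readout: LiveBLAzer B/G FRET substrate, 2 h at room temperature, added after 3 h compound treatment of CRE-bla HEK 293T cells at 37 C/5% CO2.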

[10] = cAMP Responsive Elements (CRE) small molecule antagonists, cell-based qHTS assay (AID 1963591; active means well fitted inhibition curve with a large enough effect in the signal ratio in the repeat runs, not every such curve was filed as active; the % refers to the signal ratio; further: potency means the concentration at half of the fitted maximal effect)
Method in brief: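 HEK293T CRE-bla; 18 h preincubation; compound pin-transfer; NKH477 0.25 uM final, 3 h, 37 C; LiveBLAzer FRET substrate 2 h RT.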

[11] = p53 small molecule agonists, cell-based qHTS assay with human liver microsomes: qHTS cell viability counter screen (AID 1963579); further: nearly all actives have a fitted effect of over 45% in size; further: potency means the concentration at half of the fitted maximal effect
Method in brief: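 After the 460/530 nm beta-lactamase read, CellTiter-Glo was added to the same wells and luminescence measured after 30 min at room temperature, giving viability of p53RE-bla cells treated 16 h with compounds plus microsomes and NADPH.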

[12] = p53 small molecule agonists, cell-based qHTS assay with rat liver microsomes: qHTS cell viability counter screen (AID 1963580); further: nearly all actives have a fitted effect of over 45% in size
Method in brief: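 Cytotoxicity counter screen: intracellular ATP measured by CellTiter-Glo luminescence in the same wells as the beta-lactamase reporter read, on HCT-116 p53RE-bla cells exposed 16 h at 37 C to compounds with rat liver microsomes and NADPH, each 0.5 mg/mL final.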

[13] = target: Muscarinic acetylcholine receptor M1 (Homo sapiens) (UniProt P11229); experiment: Cholinergic receptor muscarinic 1 (CHRM1) small molecule antagonists, cell-based qHTS assay (AID 1963588); further: nearly all actives have a fitted effect of over 40% in size; further: potency means the concentration at half of the fitted maximal effect
Method in brief: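 Compounds were tested at 15 concentrations in three independent runs. Dye-loaded CHRM1-CHO cells were exposed 5 min at room temperature before stimulation by acetylcholine added at 50nM. Intracellular calcium was read kinetically on FDSS for 3 min.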

[14] = target: Muscarinic acetylcholine receptor M1 (Homo sapiens) (UniProt P11229); experiment: Cholinergic receptor muscarinic 1 (CHRM1) small molecule agonists, cell-based qHTS assay (AID 1963589); further: nearly all actives have a fitted effect of over 35% in size
Method in brief: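 Calcium flux read-out: kinetic fluorescence at 1 sec intervals after pin-tool compound addition to dye-loaded CHRM1-CHO cells (human M1). Agonist mode; 15 concentrations tested in triplicate independent runs.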

[15] = target: Beta-2 adrenergic receptor (Homo sapiens) (UniProt P07550); experiment: Adrenergic beta2 receptor (ADRB2) small molecule antagonists, cell-based qHTS assay (AID 1963592); further: series mostly up to about 92 µM; nearly all actives have a fitted effect of over 50% in size
Method in brief: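 Assay format: CHO-ADRB2 cells, 18-20hr seeding at 37C/5% CO2, then compound plus 1nM isoproterenol agonist mix for 0.5hr RT. Homogeneous time-resolved fluorescence cAMP detection after 1hr, expressed as 665/615 nm ratio.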

[16] = target: D(2) dopamine receptor (Homo sapiens) (UniProt P14416); experiment: Dopamine D2 receptor (DRD2) small molecule agonists, cell-based qHTS assay (AID 1963594); further: nearly all actives have a fitted effect of over 35% in size
Method in brief: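 HEK293 cells stably expressing human DRD2, pre-treated with PDE inhibitor Ro20-1724 (0.1 mM final) and compound 10 min at room temperature, then stimulated with NKH477 (200nM […]) for 30 min. cAMP read by HTRF (665/620 nm).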

[17] = target: D(2) dopamine receptor (Homo sapiens) (UniProt P14416); experiment: Dopamine D2 receptor (DRD2) small molecule antagonists, cell-based qHTS assay (AID 1963595; active means well fitted inhibition curve with a large enough effect in the signal ratio in the repeat runs, with a control signal flat; the % refers to the signal ratio; further: potency means the concentration at half of the fitted maximal effect)
Method in brief: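 HEK293 cells stably expressing DRD2, preincubated with 0.1 mM Ro20-1724 and compounds 10 min, were stimulated with 200 nM NKH477 plus 12 nM quinpirole for 30 min at room temperature; cAMP measured by HTRF (665/620 nm).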

[18] = target: 5-hydroxytryptamine receptor 2A (Homo sapiens) (UniProt P28223); experiment: 5-hydroxytryptamine receptor 2A (HTR2A) small molecule antagonists, cell-based qHTS assay (AID 1963586); further: nearly all actives have a fitted effect of over 45% in size
Method in brief: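 CHO cells stably expressing human HTR2A were plated for 18 h at 37 C, then loaded with calcium dye for 1 h. Compounds were preincubated 5 min at room temperature before DOI (4 nM solution) was added. Kinetic fluorescence was read for 3 min.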

[19] = target: 5-hydroxytryptamine receptor 2A (Homo sapiens) (UniProt P28223); experiment: 5-hydroxytryptamine receptor 2A (HTR2A) small molecule agonists, cell-based qHTS assay (AID 1963587); further: nearly all actives have a fitted effect of over 30% in size
Method in brief: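 CHO cells stably expressing human HTR2A, plated 18 h, loaded with calcium dye 1 h at 37 C. Agonist mode: compounds added and intracellular calcium fluorescence recorded kinetically for 2 min at 1 sec intervals.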

[20] = target: Beta-2 adrenergic receptor (Homo sapiens) (UniProt P07550); experiment: Adrenergic beta2 receptor (ADRB2) small molecule agonists, cell-based qHTS assay (AID 1963593);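 further: CHO cells stably overexpressing human ADRB2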
Method in brief: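 CHO cells stably over-expressing ADRB2 were plated overnight at 37C, then dosed with compounds plus a stimulation mix containing 100uM IBMX and 25uM Ro-20-1724 for 0.5hr at room temperature. cAMP was measured by HTRF competition, 1hr.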

Measured: Potency

KiSS-1 receptor (Homo sapiens), sequence (Q969F8 whole entry, looked up): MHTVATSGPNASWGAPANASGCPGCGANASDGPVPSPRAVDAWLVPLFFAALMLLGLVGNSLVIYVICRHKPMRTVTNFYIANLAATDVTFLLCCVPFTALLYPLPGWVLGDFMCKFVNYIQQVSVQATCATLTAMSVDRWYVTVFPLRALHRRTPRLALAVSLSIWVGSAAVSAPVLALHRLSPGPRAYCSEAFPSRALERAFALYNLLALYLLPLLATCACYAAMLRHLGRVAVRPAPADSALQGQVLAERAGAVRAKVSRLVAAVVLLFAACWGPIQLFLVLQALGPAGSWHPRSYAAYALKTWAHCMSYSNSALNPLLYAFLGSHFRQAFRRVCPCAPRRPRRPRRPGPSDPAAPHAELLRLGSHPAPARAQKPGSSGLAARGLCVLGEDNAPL
5-hydroxytryptamine receptor 2A (Homo sapiens), sequence (P28223 whole entry, looked up): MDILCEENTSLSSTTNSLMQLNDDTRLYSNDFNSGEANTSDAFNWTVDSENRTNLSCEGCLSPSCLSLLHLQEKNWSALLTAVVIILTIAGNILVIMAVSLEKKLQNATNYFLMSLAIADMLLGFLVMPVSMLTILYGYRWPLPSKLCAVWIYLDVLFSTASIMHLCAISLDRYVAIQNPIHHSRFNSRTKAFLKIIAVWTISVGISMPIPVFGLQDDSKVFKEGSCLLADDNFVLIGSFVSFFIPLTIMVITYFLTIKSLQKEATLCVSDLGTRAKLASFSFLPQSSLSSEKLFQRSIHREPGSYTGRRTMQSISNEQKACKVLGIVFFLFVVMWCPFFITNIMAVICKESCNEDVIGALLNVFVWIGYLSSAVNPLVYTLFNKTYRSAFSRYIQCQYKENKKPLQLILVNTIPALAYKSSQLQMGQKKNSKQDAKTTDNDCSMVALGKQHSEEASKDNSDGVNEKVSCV
D(2) dopamine receptor (Homo sapiens), sequence (P14416 whole entry, looked up): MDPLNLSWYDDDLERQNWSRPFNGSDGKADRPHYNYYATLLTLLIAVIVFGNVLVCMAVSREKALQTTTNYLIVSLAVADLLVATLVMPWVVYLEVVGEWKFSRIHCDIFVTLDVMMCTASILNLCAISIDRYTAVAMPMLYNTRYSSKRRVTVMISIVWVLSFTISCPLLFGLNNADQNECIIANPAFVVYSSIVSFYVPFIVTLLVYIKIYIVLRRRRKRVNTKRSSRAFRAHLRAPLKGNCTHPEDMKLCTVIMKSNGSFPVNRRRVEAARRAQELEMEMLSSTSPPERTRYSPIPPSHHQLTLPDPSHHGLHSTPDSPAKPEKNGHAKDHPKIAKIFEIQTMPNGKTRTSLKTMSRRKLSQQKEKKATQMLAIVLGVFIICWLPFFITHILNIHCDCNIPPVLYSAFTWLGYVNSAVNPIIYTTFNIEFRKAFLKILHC
Muscarinic acetylcholine receptor M1 (Homo sapiens), sequence (P11229 whole entry, looked up): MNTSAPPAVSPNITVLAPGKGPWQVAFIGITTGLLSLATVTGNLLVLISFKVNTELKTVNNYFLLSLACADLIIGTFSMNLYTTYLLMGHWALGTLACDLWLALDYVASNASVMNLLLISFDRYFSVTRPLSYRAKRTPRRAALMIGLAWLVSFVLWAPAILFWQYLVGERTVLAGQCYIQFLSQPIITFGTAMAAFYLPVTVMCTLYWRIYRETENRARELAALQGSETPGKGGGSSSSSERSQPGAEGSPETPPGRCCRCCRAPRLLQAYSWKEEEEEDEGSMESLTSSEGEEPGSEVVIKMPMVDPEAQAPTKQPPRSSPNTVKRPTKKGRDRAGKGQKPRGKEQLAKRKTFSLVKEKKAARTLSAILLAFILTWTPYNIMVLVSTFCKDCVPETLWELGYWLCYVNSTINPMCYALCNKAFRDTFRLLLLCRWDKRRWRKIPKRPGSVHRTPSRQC
Beta-2 adrenergic receptor (Homo sapiens), sequence (P07550 whole entry, looked up): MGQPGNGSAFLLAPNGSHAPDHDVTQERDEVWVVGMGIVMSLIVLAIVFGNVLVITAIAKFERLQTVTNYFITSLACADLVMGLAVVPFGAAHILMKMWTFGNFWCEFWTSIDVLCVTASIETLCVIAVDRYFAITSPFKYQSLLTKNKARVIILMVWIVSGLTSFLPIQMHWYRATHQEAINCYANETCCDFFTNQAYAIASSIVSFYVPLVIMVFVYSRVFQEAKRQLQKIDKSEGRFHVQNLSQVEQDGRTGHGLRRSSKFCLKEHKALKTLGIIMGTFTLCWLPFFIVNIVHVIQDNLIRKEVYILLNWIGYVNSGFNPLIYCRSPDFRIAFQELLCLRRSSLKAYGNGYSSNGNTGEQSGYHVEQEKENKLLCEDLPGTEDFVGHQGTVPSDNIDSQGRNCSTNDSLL

COc1cccc2c1C(=O)c1c(O)c3c(c(O)c1C2=O)C[C@@](O)(C(=O)CO)C[C@@H]3O[C@H]1C[C@H](N)[C@H](O)[C@H](C)O1
active: [1] 7.5 µM | [2] 2.73 µM and 6.68 µM | [8] 0.457 µM | [10] 26.6 µM
inactive: [3] | [4] | [5] | [6] | [7] | [9]

Cc1cc(OCCOCC[N+](C)(C)Cc2ccccc2)ccc1C(C)(C)CC(C)(C)C
active: [1] 21.6 µM and 7.5 µM | [13] 2.96 µM and 2.59 µM | [17] 38.3 µM
36.1 µM (active) and inactive: [11]
inactive: [2] | [3] | [4] | [12] | [14] | [15] | [16]

CCCCCCCCCCC
inactive: [1] | [2] | [3] | [4] | [5] | [6] | [12] | [7] | [8] | [18] | [13] | [14] | [9] | [10] | [15] | [16] | [17]

O=C1OC(=O)c2c(Cl)c(Cl)c(Cl)c(Cl)c21
inactive: [1] | [2] | [3] | [4] | [6] | [11] | [7] | [8] | [19] | [13] | [14] | [10] | [15] | [20] | [16] | [17]

CC(C)(C)c1ccc(S)cc1
active: [2] 48.6 µM
inactive: [1] | [3] | [4] | [5] | [12] | [7] | [8] | [18] | [13] | [14] | [9] | [10] | [15] | [16] | [17]

O=Nc1ccc(NO)cc1
active: [2] 63.6 µM
inactive: [1] | [3] | [4] | [6] | [11] | [12] | [7] | [8] | [18] | [13] | [14] | [9] | [10]

Nc1cc([N+](=O)[O-])ccc1Cl
inactive: [1] | [2] | [3] | [4] | [5] | [11] | [12] | [7] | [18] | [19] | [13] | [14] | [10] | [15] | [17]

COCCOCCOCCOCCOCCO
inactive: [1] | [2] | [3] | [5] | [6] | [11] | [12] | [7] | [8] | [18] | [19] | [13] | [14] | [9] | [10] | [15] | [20] | [16]

CC(C)C(=O)c1c(C(C)C)nn2ccccc12
inactive: [1] | [2] | [3] | [4] | [5] | [11] | [12] | [7] | [8] | [18] | [19] | [13] | [14] | [9] | [10] | [15] | [20] | [16]

CC/C=C\CCOC(=O)CCCCC
inactive: [1] | [2] | [3] | [4] | [5] | [6] | [12] | [7] | [8] | [18] | [13] | [14] | [9] | [10] | [15] | [16] | [17]

Cc1ccccc1C
active: [13] 1.5 nM
inactive: [1] | [2] | [3] | [4] | [5] | [11] | [12] | [7] | [8] | [18] | [19] | [14] | [9] | [10] | [15] | [20] | [17]

OC[C@H]1O[C@@H]2O[C@H]3[C@H](O)[C@@H](O)[C@@H](O[C@H]4[C@H](O)[C@@H](O)[C@@H](O[C@H]5[C@H](O)[C@@H](O)[C@@H](O[C@H]6[C@H](O)[C@@H](O)[C@@H](O[C@H]7[C@H](O)[C@@H](O)[C@@H](O[C@H]1[C@H](O)[C@H]2O)O[C@@H]7CO)O[C@@H]6CO)O[C@@H]5CO)O[C@@H]4CO)O[C@@H]3CO
inactive: [1] | [2] | [3] | [4] | [11] | [12] | [7] | [9] | [10] | [15] | [20] | [16] | [17]

CCOC(=O)CC(C(C)=O)C(C)=O
inactive: [1] | [2] | [3] | [4] | [6] | [11] | [12] | [18] | [19] | [13] | [14] | [9] | [10] | [20] | [16] | [17]

C=C1C[C@]23C[C@@]1(O)CC[C@H]2[C@@]12C=C[C@H](O)[C@@](C)(C(=O)O1)[C@H]2[C@@H]3C(=O)O
inactive: [1] | [2] | [3] | [4] | [11] | [12] | [7] | [18] | [19] | [13] | [9] | [10] | [15] | [16] | [17]

CCCCCCOC(=O)c1ccccc1O
inactive: [1] | [2] | [4] | [5] | [6] | [11] | [12] | [7] | [8] | [18] | [19] | [13] | [14] | [9] | [10] | [15] | [20] | [16] | [17]

Cc1cccc(Nc2ccccc2C(=O)O)c1C
inactive: [1] | [2] | [3] | [4] | [11] | [12] | [7] | [15] | [20] | [16] | [17]
